We go through ten molecules from PubChem BioAssay (NCI).

A short description of assay [1]: NCI Yeast Anticancer Drug Screen. Data for the rad50 strain (AID 155).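 Note: 0% = growth of vehicle-only cultures of the same strain.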 As to conditions: S. cerevisiae rad50 strain growth inhibition, active compounds read high. The method in brief:
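Compounds were tested on a yeast strain with an engineered DNA damage repair alteration; the reported value is growth inhibition normalised to vehicle treatment.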

A short description of assay [2]: NCI Yeast Anticancer Drug Screen. Data for the mec2-1 strain (AID 157). As to conditions: S. cerevisiae mec2-1 strain, active compounds read high. Put shortly: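 Growth inhibition is read against vehicle-treated controls after compound exposure of the mec2-1 yeast strain, which is defective in DNA damage repair or cell cycle control.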
Assay [3] in a line: NCI Yeast Anticancer Drug Screen. Data for the sgs1 mgt1 strain (AID 161).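 Note: 0% = growth of cultures given vehicle only.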 The settings on record: S. cerevisiae sgs1 mgt1 strain, active compounds read high. Put shortly: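 This yeast growth screen uses a strain with defined DNA-repair lesions; compound-treated growth is compared with vehicle-treated growth.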
A short description of assay [4]: NCI Yeast Anticancer Drug Screen. Data for the cln2 rad14 strain (AID 165).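 Note: 0% = growth equal to vehicle treated cultures.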 The settings on record: S. cerevisiae cln2 rad14 strain, active compounds read high. Put shortly:
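Growth inhibition, relative to vehicle-treated controls, is the read-out. The test organism is a yeast strain with defined genetic alterations, cln2 rad14.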

Assay [5] can be described thus: NCI Yeast Anticancer Drug Screen. Data for the bub3 strain (AID 167). As to conditions: S. cerevisiae bub3 mutant strain, active compounds read high. Put shortly:
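Growth of a checkpoint-deficient yeast mutant is measured after compound exposure. Values represent inhibition relative to vehicle.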

The nature of assay [6]: NCI Yeast Anticancer Drug Screen. Data for the mlh1 rad18 strain (AID 175). As to conditions: S. cerevisiae mlh1 rad18 strain growth inhibition, active compounds read high. Put shortly: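 Cells of a genetically altered yeast strain, deficient in DNA damage repair, were treated with compound. Their growth was then compared with that of vehicle-treated cultures to give inhibition.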

[7] abbreviates: at 5.0 µM (retest, dose inferred, filed as 0.5).
Setting [8] is: at 50.0 µM (retest, dose inferred, filed as 5.0).

Each structure is given as a SMILES string. The panel holds about 79,000 compounds, 15% with a hit somewhere; the sample as a whole holds those more often. A number with no mark means an inactive call. The source made the active and inactive calls. Cut-off read from the data, not from the text of the source: active = growth inhibition above about 70%; inactive = the rest.

On to `O=[N+]([O-])c1ccccc1SCc1ccccc1`, for which the growth inhibition is 17% in assay [1] (setting [7]); 47% in assay [1] (setting [8]); 85.4% (active) in assay [1] (at 50.0 µM); -18% in assay [2] (setting [7]); 35% in assay [2] (setting [8]); 15.8% in assay [2] (at 50.0 µM). In addition, the growth inhibition in assay [3] (setting [7]) was 16%; in assay [3] (setting [8]), 49%; in assay [3] (at 50.0 µM), 54.7%; in assay [4] (setting [7]) it was 15%; in assay [4] (setting [8]), 43%; in assay [4] (at 50.0 µM) it was 44%. The growth inhibition was -1% in assay [5] (setting [7]); 79% (active) in assay [5] (setting [8]); 30.8% in assay [5] (at 50.0 µM); 13% in assay [6] (setting [7]); 74% (active) in assay [6] (setting [8]); 52.6% in assay [6] (at 50.0 µM).

Take `COc1cc(C(=O)OCC(C)C)ccc1O`: the growth inhibition was 3% in assay [1] (setting [7]); 33% in assay [1] (setting [8]); 15.1% in assay [1] (at 50.0 µM); 3% in assay [2] (setting [7]); 4% in assay [2] (setting [8]); 6.2% in assay [2] (at 50.0 µM). Moreover, the growth inhibition in assay [3] (setting [7]) was 2%; in assay [3] (setting [8]) it was 8%; in assay [3] (at 50.0 µM), 2.8%; in assay [4] (setting [7]), 2%; in assay [4] (setting [8]), 14%; in assay [4] (at 50.0 µM), -16.1%. Moreover, the growth inhibition in assay [5] (setting [7]) is 96% (active); in assay [5] (setting [8]), 98% (active); in assay [5] (at 50.0 µM), 45.3%; in assay [6] (setting [7]), -5%; in assay [6] (setting [8]) it was 13%; in assay [6] (at 50.0 µM), 3.3%.

Turning to `O=S(=O)(CCNCCCCC1CCCCC1)SCCNCCCCC1CCCCC1`, the growth inhibition in assay [1] (setting [7]) is 48%; in assay [1] (setting [8]), 99% (active); in assay [1] (at 50.0 µM) it was 68.3%; in assay [2] (setting [7]), 3%; in assay [2] (setting [8]) it was 99% (active); in assay [2] (at 50.0 µM) it was 49.1%. The growth inhibition is 70% (active) in assay [3] (setting [7]); 99% (active) in assay [3] (setting [8]); 55.1% in assay [3] (at 50.0 µM); 10% in assay [4] (setting [7]); 99% (active) in assay [4] (setting [8]); 56.5% in assay [4] (at 50.0 µM). Moreover, the growth inhibition in assay [5] (setting [7]) was 16%; in assay [5] (setting [8]), 99% (active); in assay [5] (at 50.0 µM), 98.8% (active); in assay [6] (setting [7]) it was 38%; in assay [6] (setting [8]), 99% (active); in assay [6] (at 50.0 µM) it was 47%.

On to `CCCCNC(=O)OCc1c(COC(=O)NCCCC)c(-c2ccc(Cl)c(Cl)c2)n2c1CCC2`, for which the growth inhibition in assay [1] (setting [7]) is 33%; in assay [1] (setting [8]), 98% (active); in assay [1] (at 50.0 µM), 26.6%; in assay [2] (setting [7]), 27%; in assay [2] (setting [8]), 99% (active); in assay [2] (at 50.0 µM) it was 7.3%. For the same molecule, the growth inhibition was 48% in assay [3] (setting [7]); 99% (active) in assay [3] (setting [8]); 31.2% in assay [3] (at 50.0 µM); 53% in assay [4] (setting [7]); 98% (active) in assay [4] (setting [8]); 70% in assay [4] (at 50.0 µM). For the same molecule, the growth inhibition was 56% in assay [5] (setting [7]); 98% (active) in assay [5] (setting [8]); 4.4% in assay [5] (at 50.0 µM); 25% in assay [6] (setting [7]); 98% (active) in assay [6] (setting [8]); 31.8% in assay [6] (at 50.0 µM).

On to `Cc1cccc2ccc3cc(CC(=O)O)c4cccc(C)c4c3c12`, for which the growth inhibition is 45% in assay [1] (setting [7]); 99% (active) in assay [1] (setting [8]); 99.7% (active) in assay [1] (at 50.0 µM); 33% in assay [2] (setting [7]); 99% (active) in assay [2] (setting [8]); 99.8% (active) in assay [2] (at 50.0 µM). For the same molecule, the growth inhibition was 42% in assay [3] (setting [7]); 99% (active) in assay [3] (setting [8]); 99.8% (active) in assay [3] (at 50.0 µM); 33% in assay [4] (setting [7]); 99% (active) in assay [4] (setting [8]); 99.5% (active) in assay [4] (at 50.0 µM). Also, the growth inhibition in assay [5] (setting [7]) is 32%; in assay [5] (setting [8]), 99% (active); in assay [5] (at 50.0 µM) it was 99.8% (active); in assay [6] (setting [7]), 36%; in assay [6] (setting [8]), 99% (active); in assay [6] (at 50.0 µM), 99.7% (active).

Consider `CC1(c2ccc(Cl)cc2)OC(=O)C(=Cc2ccc([N+](=O)[O-])s2)C(=O)O1` (stereo not given), for which the growth inhibition in assay [1] (setting [7]) was 26%; in assay [1] (setting [8]), 99% (active); in assay [1] (at 50.0 µM) it was 51.5%; in assay [2] (setting [7]) it was 15%; in assay [2] (setting [8]), 99% (active); in assay [2] (at 50.0 µM), 40.4%. The growth inhibition was 49% in assay [3] (setting [7]); 99% (active) in assay [3] (setting [8]); 88.9% (active) in assay [3] (at 50.0 µM); 44% in assay [4] (setting [7]); 99% (active) in assay [4] (setting [8]); 52.4% in assay [4] (at 50.0 µM). In addition, the growth inhibition in assay [5] (setting [7]) is 45%; in assay [5] (setting [8]) it was 99% (active); in assay [5] (at 50.0 µM) it was 84.7% (active); in assay [6] (setting [7]) it was 18%; in assay [6] (setting [8]), 82% (active); in assay [6] (at 50.0 µM) it was 92.9% (active).

For `O=C(c1ccccc1)C(Cl)c1ccccc1` (stereo not given), the growth inhibition is 9% in assay [1] (setting [7]); 99% (active) in assay [1] (setting [8]); 91.6% (active) in assay [1] (at 50.0 µM); -12% in assay [2] (setting [7]); 99% (active) in assay [2] (setting [8]); 95.2% (active) in assay [2] (at 50.0 µM). Also, the growth inhibition in assay [3] (setting [7]) was 1%; in assay [3] (setting [8]) it was 97% (active); in assay [3] (at 50.0 µM), 97.5% (active); in assay [4] (setting [7]), 0%; in assay [4] (setting [8]), 41%; in assay [4] (at 50.0 µM), 44%. Also, the growth inhibition was 51% in assay [5] (setting [7]); 99% (active) in assay [5] (setting [8]); 94% (active) in assay [5] (at 50.0 µM); 0% in assay [6] (setting [7]); 99% (active) in assay [6] (setting [8]); 95.2% (active) in assay [6] (at 50.0 µM).

`O=C(O/N=C(/Cc1ccccc1)c1ccccc1)c1ccccc1`: the growth inhibition in assay [1] (setting [7]) was -15%; in assay [1] (setting [8]), 63%; in assay [1] (at 50.0 µM), 90.3% (active); in assay [2] (setting [7]), -10%; in assay [2] (setting [8]), 72% (active); in assay [2] (at 50.0 µM), 28.1%. For the same molecule, the growth inhibition in assay [3] (setting [7]) is -1%; in assay [3] (setting [8]), 76% (active); in assay [3] (at 50.0 µM), 88.8% (active); in assay [4] (setting [7]), -6%; in assay [4] (setting [8]) it was 92% (active); in assay [4] (at 50.0 µM), 43.6%. Also, the growth inhibition in assay [5] (setting [7]) is -17%; in assay [5] (setting [8]), 66%; in assay [5] (at 50.0 µM) it was 18.4%; in assay [6] (setting [7]), 3%; in assay [6] (setting [8]), 87% (active); in assay [6] (at 50.0 µM) it was 93.2% (active).

For the molecule `O=C(CNc1cccc([N+](=O)[O-])c1)Nn1c(-c2ccccc2)nc2ccccc2c1=O`, the growth inhibition in assay [1] (setting [7]) was 2%; in assay [1] (setting [8]) it was 30%; in assay [1] (at 50.0 µM), 55.5%; in assay [2] (setting [7]), -3%; in assay [2] (setting [8]) it was 17%; in assay [2] (at 50.0 µM), 18.4%. The growth inhibition in assay [3] (setting [7]) is 3%; in assay [3] (setting [8]), 21%; in assay [3] (at 50.0 µM), 62.7%; in assay [4] (setting [7]) it was 12%; in assay [4] (setting [8]), 35%; in assay [4] (at 50.0 µM), 38.6%. Besides, the growth inhibition in assay [5] (setting [7]) was -18%; in assay [5] (setting [8]) it was 9%; in assay [5] (at 50.0 µM), 54.6%; in assay [6] (setting [7]), 7%; in assay [6] (setting [8]), 41%; in assay [6] (at 50.0 µM), 76.7% (active).

For `O=NN(CCCl)C(=O)NCCSSCCNC(=O)N(CCCl)N=O` (tested in a mixture with another compound), the growth inhibition is 29% in assay [1] (setting [7]); 62% in assay [1] (setting [8]); 36.1% in assay [1] (at 50.0 µM); 20% in assay [2] (setting [7]); 39% in assay [2] (setting [8]); 38.6% in assay [2] (at 50.0 µM). Further, the growth inhibition was 40% in assay [3] (setting [7]); 77% (active) in assay [3] (setting [8]); 59.1% in assay [3] (at 50.0 µM); 14% in assay [4] (setting [7]); 29% in assay [4] (setting [8]); 21.6% in assay [4] (at 50.0 µM). In addition, the growth inhibition is 30% in assay [5] (setting [7]); 38% in assay [5] (setting [8]); 14.2% in assay [5] (at 50.0 µM); 73% (active) in assay [6] (setting [7]); 96% (active) in assay [6] (setting [8]); 72.1% (active) in assay [6] (at 50.0 µM).
